According to PubChem BioAssay (NCATS):
Results filed as inconclusive are left out. Activity calls are given as the source filed them. Unless noted, calls follow the shape of the dose curve; as a rule, active = well fitted curve in the direction sought with a large enough effect; inconclusive = small, poorly fitted or top-dose-only effect, or another doubt; inactive = no such curve, though single readings can be large; an effect the other way counts as inactive or inconclusive.

How the values were obtained:
[1] = Cell Viability - Hek293 (AID 427;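 active = compounds whose dose-response curve shows a full or clear partial loss of cell viability, called from curve shape rather than a numeric limit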;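 also: potency is read from the fitted curve at half-maximal effect; cells exposed to compound for 40 hours at 37 °C before reading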); conditions: qHTS
Outline: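 qHTS, human embryonic kidney (adenovirus-transformed) cells; 40 hr cpd, 37 °C; CellTiter-Glo ATP luminescence. Norm: DMSO = 0, 100 uM tamoxifen = 100% inhibition. Hill-fit AC50.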

[2] = Cell Viability - SH-SY5Y (AID 544); conditions: SH-SY5Y neuroblastoma cell viability; viability change, negative = cytotoxic: at 92.2 µM (top of the series); also: nearly all actives have a fitted effect of over 55% in size; also: potency is read from the fitted curve at half-maximal effect;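 as to viability change, negative = cytotoxic: 0% = DMSO alone and -100% = 100 µM tamoxifen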
Outline: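 Cytotoxicity is scored as a concentration-dependent fall in intracellular ATP in human SH-SY5Y cells treated 40 hr in complete culture medium. Potency is expressed as AC50 from a Hill equation fit.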

[3] = Cell Viability - Renal Proximal Tubule (AID 545); conditions: renal proximal tubule cells viability, primary cells of rat origin; activity change, negative = cytotoxicity: at 91.7 µM (top of the series);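 also: 0% = DMSO only and -100% = 100 µM tamoxifen; nearly all actives have a fitted effect of over 40% in size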
Outline: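 Rat renal proximal tubule primary cells, 1000/well, exposed to compounds for 40 hr at 37 °C in complete medium; cellular ATP read by CellTiter-Glo luminescence. AC50 from concentration-response fitted with standard Hill equation.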

[4] = Cell Viability - LYMP2-001 (AID 921); conditions: LYMP2-001 lymphoblastoid cell viability; series mostly up to 92.2 µM; also: nearly all actives have a fitted effect of over 70% in size; also: potency is read from the fitted curve at half-maximal effect
Outline: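 Human lymphoblastoid LYMP2-001 cells, 2500 per well, in complete medium, treated 24 h at 37 C. Viability from cellular ATP by CellTiter-Glo luminescence; AC50 from Hill-equation fits of qHTS concentration-response.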

[5] = MultiTox-Fluor Cytotoxicity Assay - LYMP1-002 - Dead Cells (AID 960); conditions: LYMP1-002 lymphoblastoid cells, dead-cell protease fluorescence; series mostly up to 46.1 µM;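 also: cells exposed to compound for 16 h at 37 °C; 0% = DMSO and 100% = tetraoctylammonium bromide; nearly all actives have a fitted effect of over 60% in size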
Outline: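 Acute cytotoxicity in a human lymphoblastoid line is scored as rising dead-cell protease signal after 16 hr exposure at 37 C, measured fluorometrically (485/520).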

[6] = Cell Viability - LYMP2-005 (AID 967); conditions: LYMP2-005 lymphoblastoid cell viability; series mostly up to 92.2 µM; also: potency is read from the fitted curve at half-maximal effect
Outline: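 Human lymphoblastoid LYMP2-005 cells, 2,500 per well in complete medium, rested 5 h at 37C then compound-treated 24 h at 37C. Intracellular ATP read by CellTiter-Glo luminescence after 30 min at room temperature; AC50 from Hill-equation fits of concentration-response data.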

[7] = Cell Viability - LYMP2-017 (AID 972); conditions: LYMP2-017 lymphoblastoid cell viability; series mostly up to 92.2 µM;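 also: cells exposed to compound for 24 hours at 37 °C; nearly all actives have a fitted effect of over 55% in size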; also: potency is read from the fitted curve at half-maximal effect; as to activity change, negative = cytotoxicity: % is scaled to controls: 0 for no effect and ±100 for the full control effect
Outline: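 Steps: plate 2500 lymphoblastoid cells per well; incubate 5 hr at 37 C; add compound across a concentration series and incubate 24 hr at 37 C; add CellTiter-Glo and read luminescence after 30 min at room temperature; fit Hill curves for AC50.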

[8] = Cell Viability - LYMP2-019 (AID 973); conditions: LYMP2-019 lymphoblastoid cell line viability; series mostly up to 92.2 µM; also: nearly all actives have a fitted effect of over 55% in size; also: potency is read from the fitted curve at half-maximal effect;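 as to activity change, negative = cytotoxicity: 0% = DMSO alone and full effect = 92 µM tetraoctylammonium bromide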
Outline: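 Cells plated at 2500/well and allowed 5 hr at 37 C before compound addition. After 24 hr incubation, CellTiter-Glo reagent was added, plates sat 30 min at room temperature, and luminescence was recorded.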

[9] = Cell Viability - LYMP2-010 (AID 981); conditions: LYMP2-010 lymphoblastoid cell viability, qHTS; series mostly up to 92.2 µM;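 also: cells exposed to compound for 24 hours at 37 °C; nearly all actives have a fitted effect of over 55% in size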; also: potency is read from the fitted curve at half-maximal effect
Outline: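 Acute toxicity is scored as a concentration-dependent loss of cellular ATP in human lymphoblastoid cells after 24 hr compound exposure in complete medium. Tetraoctylammonium bromide is the positive control.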

[10] = qHTS assay for small molecule agonists of retinoid X receptor alpha signaling (AID 588544; calls by dose curve); conditions: HEK293T RXRa-UAS-bla, beta-lactamase reporter, 18 h; 530 nm emission
[11] = molecular target: Retinoic acid receptor RXR-alpha (Homo sapiens) (UniProt P19793); assay: as above; conditions: HEK293T RXRa-UAS-bla, beta-lactamase reporter, 18 h; series mostly up to 76.7 µM
[12] = molecular target: Thyroid hormone receptor beta (Homo sapiens) (UniProt P10828); assay: qHTS assay for small molecule agonists of thyroid hormone receptor beta signaling (AID 588545; calls by dose curve); conditions: TR-UAS-bla GripTite HEK 293, beta-lactamase ratio, agonist mode, 18 h; series mostly up to 76.7 µM
Outline: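 Agonist activity was read as beta-lactamase CCF4 fluorescence (405 ex, 460/530 em), scaled between DMSO (0%) and 10 nM T3 (100%), then Hill-fitted for EC50 and efficacy. HEK 293 TR-UAS-bla cells in 2% charcoal/dextran FBS medium were exposed 18 h at 37 C.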

[13] = qHTS assay for small molecule disruptors of the mitochondrial membrane potential - 1 hr assay (AID 651754; calls by dose curve; also: nearly all actives have a fitted effect of over 35% in size; also: potency is read from the fitted curve at half-maximal effect); conditions: series mostly up to 92.2 µM
Outline: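 Steps: seed HepG2 cells and let attach overnight; pin-transfer compound or vehicle; incubate 1 hr at 37C; add Mito-MPS dye for 30 min; read two-channel fluorescence for monomer and aggregate forms.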

[14] = qHTS assay for small molecule disruptors of the mitochondrial membrane potential - 5 hr assay (AID 651755; calls by dose curve; also: nearly all actives have a fitted effect of over 40% in size; also: potency is read from the fitted curve at half-maximal effect); conditions: JC-1-type ratio dye; series mostly up to 92.2 µM
Outline: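 HepG2 cells, attached overnight at 37C, were exposed to compound or DMSO for 5 hr at 37C, 5% CO2. Mito-MPS dye was then added for 30 min, and fluorescence read at 490/535 nm (monomers) and 540/590 nm (aggregates).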

[15] = qHTS assay for small molecule agonists of the antioxidant response element (ARE) signaling pathway measured by Nrf2-dependant transcriptional activity (AID 720636; active = well fitted curve in the direction sought with a large enough effect in the repeat runs; an effect the other way counts as inactive or inconclusive; also: potency is read from the fitted curve at half-maximal effect); conditions: ARE-luc HepG2, Nrf2 luciferase reporter, 16 h; series mostly up to 92.4 µM
Outline: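 Attachment 6 hr at 37 C, then compound versus DMSO vehicle for 16 hr in ARE-luc HepG2 cells (1% dialyzed FBS); luminescence recorded 30 min after ONE-Glo addition at room temperature.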

[16] = molecular target: Nuclear receptor subfamily 1 group I member 2 (Rattus norvegicus) (UniProt Q9R1A7); assay: qHTS assay for small molecule activators of the rat pregnane X receptor (rPXR) signaling pathway (AID 651751; call rule not given here; also: 0% is about no effect); conditions: rPXR reporter cells, luciferase (One-Glo), 24 h
[17] = Cell Viability - SK-N-SH (AID 435; calls by dose curve;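 also: potency is read from the fitted curve at half-maximal effect; compound exposure lasted 40 h at 37 °C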); conditions: SK-N-SH neuroblastoma cell viability qHTS
Outline: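 SK-N-SH neuroblastoma cells (1500/well) treated 40 h at 37 °C in complete medium; viability read as cellular ATP by CellTiter-Glo luminescence. Normalized to DMSO and 100 uM tamoxifen; AC50 from Hill fits of qHTS concentration-response.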

[18] = Cell Viability - N2a (AID 540); conditions: N2a mouse neuroblastoma cell viability; activity change, negative = cytotoxicity: at 92.2 µM (top of the series); also: nearly all actives have a fitted effect of over 45% in size; also: potency is read from the fitted curve at half-maximal effect;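 as to activity change, negative = cytotoxicity: plate controls were DMSO alone for no effect and tamoxifen control for full effect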
Outline: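 First, 1500 N2a cells per well incubate 5 hr at 37 °C; next, compounds are added and incubated 40 hr at 37 °C; finally CellTiter-Glo is added and luminescence read after 20 min, with AC50 derived by Hill modeling.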

[19] = Cell Viability - LYMP2-015 (AID 971); conditions: LYMP2-015 lymphoblastoid cell viability; series mostly up to 92.2 µM; also: nearly all actives have a fitted effect of over 55% in size; also: potency is read from the fitted curve at half-maximal effect
Outline: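 Acute toxicity was scored as a concentration-dependent drop in intracellular ATP in lymphoblastoid cells after 24 hr compound exposure in complete medium. Detection used CellTiter-Glo luciferase luminescence.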

[20] = Cell Viability - LYMP2-009 (AID 968); conditions: LYMP2-009 lymphoblastoid cell viability; series mostly up to 92.2 µM; also: nearly all actives have a fitted effect of over 55% in size; also: potency is read from the fitted curve at half-maximal effect

Sequence of Nuclear receptor subfamily 1 group I member 2 (Rattus norvegicus) (Q9R1A7 whole entry, looked up): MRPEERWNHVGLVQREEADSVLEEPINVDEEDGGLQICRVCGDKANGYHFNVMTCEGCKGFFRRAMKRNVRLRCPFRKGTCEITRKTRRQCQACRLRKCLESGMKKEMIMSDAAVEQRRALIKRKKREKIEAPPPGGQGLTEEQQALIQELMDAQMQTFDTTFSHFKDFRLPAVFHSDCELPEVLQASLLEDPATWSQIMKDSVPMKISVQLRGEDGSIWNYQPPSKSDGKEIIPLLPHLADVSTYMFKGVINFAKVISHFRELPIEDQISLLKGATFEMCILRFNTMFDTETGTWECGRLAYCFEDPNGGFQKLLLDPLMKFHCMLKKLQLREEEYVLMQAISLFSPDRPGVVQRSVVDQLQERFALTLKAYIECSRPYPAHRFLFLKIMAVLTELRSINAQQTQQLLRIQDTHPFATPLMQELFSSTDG
Sequence of Retinoic acid receptor RXR-alpha (Homo sapiens) (P19793 whole entry, looked up): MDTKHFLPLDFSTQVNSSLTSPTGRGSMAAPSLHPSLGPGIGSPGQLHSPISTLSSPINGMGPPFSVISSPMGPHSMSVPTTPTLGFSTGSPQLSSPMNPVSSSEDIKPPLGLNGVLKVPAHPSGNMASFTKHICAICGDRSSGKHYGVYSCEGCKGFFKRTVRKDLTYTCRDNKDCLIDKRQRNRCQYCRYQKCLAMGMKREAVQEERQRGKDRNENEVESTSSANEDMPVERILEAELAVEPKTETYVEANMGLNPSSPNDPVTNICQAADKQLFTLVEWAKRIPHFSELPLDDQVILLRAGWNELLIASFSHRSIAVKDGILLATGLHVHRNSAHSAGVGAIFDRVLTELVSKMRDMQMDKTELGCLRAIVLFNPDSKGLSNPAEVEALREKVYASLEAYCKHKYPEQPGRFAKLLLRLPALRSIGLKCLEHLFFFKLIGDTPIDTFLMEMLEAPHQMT
Sequence of Thyroid hormone receptor beta (Homo sapiens) (P10828 whole entry, looked up): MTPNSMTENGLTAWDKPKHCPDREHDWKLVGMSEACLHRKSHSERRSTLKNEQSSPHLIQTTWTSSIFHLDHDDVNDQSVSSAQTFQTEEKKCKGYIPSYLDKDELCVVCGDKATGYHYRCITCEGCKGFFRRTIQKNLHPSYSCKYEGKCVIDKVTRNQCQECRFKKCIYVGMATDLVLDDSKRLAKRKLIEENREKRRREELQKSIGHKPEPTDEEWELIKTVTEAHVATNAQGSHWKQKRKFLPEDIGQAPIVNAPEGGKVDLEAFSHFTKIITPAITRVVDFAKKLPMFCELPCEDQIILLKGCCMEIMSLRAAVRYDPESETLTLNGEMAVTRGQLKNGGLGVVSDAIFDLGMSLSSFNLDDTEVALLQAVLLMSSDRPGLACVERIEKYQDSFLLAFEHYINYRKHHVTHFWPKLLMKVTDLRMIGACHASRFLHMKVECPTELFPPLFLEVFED

Cc1ccc(O)c(N)c1
inactive: Potency [1] > 92 µM | Potency [3] | Potency [5] | Potency [11] | Potency [12] | max response [16] 12.1%
23.6%: max response [10]
active: Potency [2] 20 µM | Potency [4] 50.1 µM | Potency [6] 50.1 µM | Potency [7] 50.1 µM | Potency [8] 39.8 µM | Potency [9] 39.8 µM | Potency [13] 29.8 µM | Potency [14] 33.5 µM | Potency [15] 42.2 µM

c1cc2c3c(c1)ccc1cccc(c13)C2
-13.6%: max response [10]
inactive: Potency [1] > 92 µM | Potency [17] > 92 µM | activity change, negative = cytotoxicity [18] 0.332% | Potency [2] | Potency [3] | Potency [4] | Potency [5] | Potency [6] | Potency [19] | Potency [7] | Potency [8] | Potency [9] | Potency [11] | Potency [12] | Potency [13] | Potency [14] | Potency [15] | max response [16] -0.774%

Oc1cc2c(cc1O)[C@H]1c3ccc(O)c(O)c3OC[C@@]1(O)C2
5.74%: max response [10]
active: activity change, negative = cytotoxicity [18] -91.8% | viability change, negative = cytotoxic [2] -82.8% | Potency [20] 39.8 µM | Potency [19] 25.1 µM | Potency [7] 31.6 µM | Potency [8] 39.8 µM | Potency [9] 39.8 µM
inactive: Potency [5] | Potency [11] | Potency [12] | Potency [13] | Potency [14] | max response [16] -8.86%

CC(C)(C)C(=O)C1C(=O)c2ccccc2C1=O
inactive: Potency [3] | Potency [4] | Potency [5] | Potency [6] | Potency [20] | Potency [7] | Potency [8] | Potency [13] | Potency [14] | Potency [15] | max response [16] -2.46%
active: Potency [17] 20.1 µM | activity change, negative = cytotoxicity [18] -83%

CCCCC(CC)COP(=O)(OCC(CC)CCCC)OCC(CC)CCCC (configuration not stated)
-2.54%: max response [10]
inactive: Potency [17] > 92 µM | Potency [2] | Potency [3] | Potency [4] | Potency [6] | Potency [20] | Potency [19] | Potency [7] | Potency [8] | Potency [9] | Potency [11] | Potency [12] | Potency [13] | Potency [14] | Potency [15] | max response [16] 1.51%

O=C=Nc1ccc(Cl)c(Cl)c1
inactive: Potency [5] | Potency [6] | Potency [15]
active: Potency [1] 38.9 µM | Potency [18] 31.6 µM | Potency [13] 4.22 µM | Potency [14] 5.96 µM

CC(=O)Nc1cccc(C)c1
-8.8%: max response [10]
inactive: Potency [1] > 92 µM | activity change, negative = cytotoxicity [18] -6.73% | Potency [3] | Potency [4] | Potency [5] | Potency [20] | Potency [19] | Potency [7] | Potency [8] | Potency [9] | Potency [11] | Potency [13] | Potency [14] | Potency [15] | max response [16] -0.307%
